Assay in all cases: PBM binding z-score (relative to random genomic background probes); higher = stronger binding; sequences stand for … in GC…GCGATTGACAGCGTAGAATGAAGG
The test system of assay [1] is FXR:RXRa (NR concentration 270 nM, RXRa partner concentration 90 nM). In outline: (§1)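 Each nuclear receptor dimer, without ligand, was incubated for 1 h on custom Agilent 4×180K protein-binding microarrays. Binding was detected with antibodies against each partner (one per run), and scanned fluorescence was regression-normalized. The binding z-scores are referenced to random human genomic background probes.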

Assay [2] deals with LXRa:RXRa (NR concentration 270 nM, RXRa partner concentration 90 nM). A digest of the protocol: as §1
The test system of assay [3] is LXRa homodimer (NR concentration 270 nM). A digest of the protocol: as §1
In assay [4] the test system is LXRb:RXRa (NR concentration 270 nM, RXRa partner concentration 90 nM). A digest of the protocol:
as §1

Assay [5] has as its system LXRb homodimer (NR concentration 270 nM). A digest of the protocol:
as §1

Assay [6] deals with PPARa:RXRa (NR concentration 270 nM, RXRa partner concentration 90 nM). A digest of the protocol: as §1
Assay [7] deals with PPARg:RXRa (NR concentration 180 nM, RXRa partner concentration 90 nM). A digest of the protocol:
as §1

Assay [8] concerns PPARg:RXRa 270nM:90nM, anti-RXR (NR concentration 270 nM, RXRa partner concentration 90 nM). In outline:
as §1

Assay [9] relates to PPARg:RXRa 30nM:10nM, anti-RXR (NR concentration 30 nM, RXRa partner concentration 10 nM). In outline: as §1
The test system of assay [10] is PPARg:RXRa 90nM:30nM, anti-RXR (NR concentration 90 nM, RXRa partner concentration 30 nM). A digest of the protocol: as §1

As to CCTACTGGGCCCCGAAAGGTCATTGATTCAGTGA, the PBM binding z-score is 3.17 in assay [1]; 4.07 in assay [2]; 4.02 in [3]; 3.98 in assay [4]; 0.0468 in [5]; 3.93 in [6]. Moreover, the PBM binding z-score in assay [7] turned out to be 1.14; in assay [8] it was 2.68; in assay [9], 0.29; in [10] it was 1.58.
As for CCTACTGGGCCCTCAGGTCATTGATATCAACGTT, the PBM binding z-score is 0.913 in [1]; 0.734 in [2]; 0.835 in [3]; 1.2 in [4]; -0.368 in assay [5]; 1.5 in assay [6]. The PBM binding z-score in assay [7] is 0.069; in [8], 1.15; in assay [9], -0.276; in [10] it was 0.433.
CGAACTAGGTCACGAAAGGTCAAAGTCGAATGAC: the PBM binding z-score in [1] was 7.73; in [2], 8.18; in assay [3], 7.39; in [4], 7.24; in assay [5] it was 2.38; in assay [6], 6.49. Besides, the PBM binding z-score in assay [7] was determined as 10.5; in assay [8], 8.46; in assay [9] it was 6.75; in [10] it was 8.51.
For AGAACGAGGGCAATGAGTTGATAGCGCGGGTGGC, the PBM binding z-score in assay [1] was 0.136; in assay [2] it was 0.127; in assay [3] it was -0.734; in assay [4], -0.343; in [5], -0.754; in [6], 1.25. For the same sequence, the PBM binding z-score in assay [7] was 0.897; in [8], 0.618; in assay [9], -0.31; in assay [10], 0.0829.
As to CTCGAAAGGTCGTGCTCTGGTGAGTATACCAAAC, the PBM binding z-score was 4.94 in assay [1]; 3.65 in assay [2]; 0.255 in [3]; 3.52 in assay [4]; 0.0875 in assay [5]; 4.94 in [6]. The PBM binding z-score turned out to be 2.33 in assay [7], 3.59 in assay [8], 0.836 in assay [9] and 2.12 in assay [10].
With TCTAGCAGGCCAGAGGGTCACTCGAGAGGTACGG, the PBM binding z-score in assay [1] is 0.927; in [2], 0.659; in assay [3] it was -0.59; in [4], 0.806; in assay [5] it was -1.36; in assay [6], 2.11. The PBM binding z-score in assay [7] was found to be 1.36; in assay [8], 2.59; in assay [9] it was 1.79; in assay [10], 2.52.
As for GGAACGAGGGCAAGGTTGATAGCATCTGTCGACG, the PBM binding z-score is 0.705 in assay [1]; 0.414 in assay [2]; -0.458 in assay [3]; 0.32 in [4]; -0.386 in [5]; 2.82 in [6]. Also, the PBM binding z-score in assay [7] is 4.49; in assay [8] it was 5.17; in assay [9], 3.62; in assay [10], 4.91.
Regarding GCAAATAGGTAATACAAGGTGAAAGTCCGATTGT, the PBM binding z-score was 2.27 in [1]; 2.87 in assay [2]; 0.422 in assay [3]; 0.806 in assay [4]; -0.48 in assay [5]; 1.49 in assay [6]. In addition, the PBM binding z-score in assay [7] stood at 1.02; in assay [8], 1.19; in assay [9], 0.599; in assay [10], 0.979.
On to CAAACTAGGTCAAAGTCAAAGTCGGTTTGTGCCA, for which the PBM binding z-score in assay [1] came to 4.66; in assay [2], 3.77; in assay [3], 0.899; in assay [4], 2.64; in [5], 1.02; in assay [6], 5.18. Besides, the PBM binding z-score is 8.68 in assay [7], 7.7 in [8], 6.17 in assay [9] and 8.03 in assay [10].
Regarding GCAGACAGGTGAAACGCAGGTAACTCGGGGTGGC, the PBM binding z-score in assay [1] was -0.13; in assay [2], 0.49; in [3], -0.695; in assay [4], 0.134; in [5], -0.553; in assay [6], 0.89. Moreover, the PBM binding z-score in [7] was 0.313; in assay [8], 0.104; in assay [9] it was -0.699; in assay [10], -0.194.
In the case of GATACAGGGTCAGCTAGATGCCAGAGTATGGAAA, the PBM binding z-score is 5.08 in assay [1]; 2.66 in assay [2]; -0.125 in assay [3]; 2.53 in [4]; -0.514 in assay [5]; 4.79 in assay [6]. Further, the PBM binding z-score in [7] is 4.08; in [8], 3.48; in assay [9], 0.884; in assay [10], 2.4.
Consider AGTCAAAGTTCATCTAGGTAACGTGAGATATGCT, for which the PBM binding z-score in assay [1] stood at 6.5; in [2] it was 5.85; in assay [3] it was 4.89; in assay [4], 3.81; in assay [5], 1.73; in [6], 4.76. The PBM binding z-score in assay [7] worked out at 6.65; in assay [8], 6.18; in assay [9], 3.58; in assay [10], 5.42.
